Source: PubChem (National Center for Advancing Translational Sciences (NCATS))
ALDH1A1 block: ALDH1A1 (human) enzyme inhibition; P00352; Purified ALDH1A1, NADH fluorescence, propionaldehyde substrate; Potency, µM (doses to about 75.3 µM), without a hit: top-dose activity, negative = inhibition, usual class: inhibitors; 7.3% of 220,000 active;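 further: potency means the concentration at half of the fitted maximal effect; plate controls were no enzyme wells and a reference inhibitor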
Target sequence (P00352 whole entry, looked up): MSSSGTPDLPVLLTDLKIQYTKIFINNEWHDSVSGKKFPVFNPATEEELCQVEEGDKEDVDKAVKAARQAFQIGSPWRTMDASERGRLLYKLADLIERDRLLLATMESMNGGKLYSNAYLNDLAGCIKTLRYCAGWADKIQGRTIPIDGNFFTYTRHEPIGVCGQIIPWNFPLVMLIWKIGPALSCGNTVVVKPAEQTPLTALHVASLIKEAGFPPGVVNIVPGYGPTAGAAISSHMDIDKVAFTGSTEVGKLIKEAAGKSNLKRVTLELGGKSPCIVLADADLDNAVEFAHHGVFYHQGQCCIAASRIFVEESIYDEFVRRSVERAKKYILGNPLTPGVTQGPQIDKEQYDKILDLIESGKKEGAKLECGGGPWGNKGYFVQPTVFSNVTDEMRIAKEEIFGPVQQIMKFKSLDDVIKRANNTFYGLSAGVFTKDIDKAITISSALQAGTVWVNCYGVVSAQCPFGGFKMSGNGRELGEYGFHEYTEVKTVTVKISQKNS
PNC inhibitor: perinucleolar compartment assembly inhibition; 3.1% of 140,000 active; activity change (PNC), negative = inhibition, % at 10 µM; PC3M PTB-GFP, PNC prevalence imaging, 16 h; stronger effect = lower value;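 active means readout at or below -70, meaning at least 70% loss of cells showing the perinucleolar compartment, a nuclear body marking cancer cells; inconclusive means readout between -30 and a set limit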;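 further: plate controls were DMSO wells for no effect and camptothecin positive control wells for full effect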
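Compounds are pinned in duplicate onto adhered PC3M cells stably expressing GFP-tagged PTB and incubated 16 h at 37 C. Cells are then fixed, nuclei stained with Hoechst, and PNC-positive cells counted.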
Lamin A splicing: changes lamin A minigene splicing in HeLa cells | 0.01% of 200,000 active | Potency, µM (top dose mostly 46.1 µM), inactives show at the top dose ratio change, negative = inhibition, hits mostly inhibitors | AID 1487 | HeLa LMNA splicing GFP/RFP minigene ratio, 48 h; active means well fitted inhibition curve with a large enough effect in the signal ratio, with a control signal flat, not every such curve was filed as active; inconclusive means small, poorly fitted or top-dose-only effect, or effect the other way, or a change in a side signal; the % refers to the signal ratio; further: potency means the concentration at half of the fitted maximal effect
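Read-out is the ratio of GFP to DsRed2 object intensity, acquired by 488 nm laser-scanning cytometry on HeLa lamin A-EGFP minigene reporter cells. Compound incubation 48 hrs at 37 °C in Opti-MEM with 2% FBS; DMSO 0.5% final.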
HPGD block: HPGD (human) dehydrogenase inhibition. 4.3% of 150,000 active. Potency, µM, without a hit: at the top dose activity change, negative = inhibition, most hits filed as inhibitors. purified HPGD, NADH fluorescence kinetic, PGE2 substrate. AID 894; further: potency means the concentration at half of the fitted maximal effect
Target sequence (P15428 whole entry, looked up): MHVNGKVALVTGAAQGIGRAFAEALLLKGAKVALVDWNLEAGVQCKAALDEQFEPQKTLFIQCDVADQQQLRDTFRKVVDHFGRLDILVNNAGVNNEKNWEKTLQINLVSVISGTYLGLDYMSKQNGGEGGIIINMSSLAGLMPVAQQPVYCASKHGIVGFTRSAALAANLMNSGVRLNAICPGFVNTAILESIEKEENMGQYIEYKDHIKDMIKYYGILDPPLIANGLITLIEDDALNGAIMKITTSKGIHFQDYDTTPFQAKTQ
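20 nM HPGD preincubated 15 min at room temperature with compound in 50 mM Tris-HCl pH 8, 0.01% Tween 20. Started with 1 mM NAD+ and 30 uM prostaglandin E2; NADH fluorescence (360/450 nm) read 5 times over 30-s intervals, last minus first.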
Luc counter: blocks Kinase-Glo luciferase, a counter-screen artifact; Q27757; Kinase-Glo luciferase, ATP luminescence, 8 min; Potency, µM (top dose mostly 38.3 µM), inactives show at the top dose activity change, negative = inhibition, hits mostly inhibitors; 0.28% of 200,000 active; active means well fitted inhibition curve with a large enough effect; inconclusive means small, poorly fitted or top-dose-only effect; further: potency means the concentration at half of the fitted maximal effect; nearly all actives have a fitted effect of over 60% in size
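Kinase-Glo luciferase light output from ATP and luciferin was measured with 10 uM ATP, within the enzyme's linear range. Buffer: 50 mM imidazole pH 7.2, 50 mM KCl, 7 mM MgCl2, 0.01% Tween 20, 0.05% BSA; luminescence read after 8 min at ambient temperature.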
The depositor's hits bear a star; ? = inconclusive; / = not tested or not shown; ! = not confirmed by another sample; [ ] = another dose, or the depositor's remark. Most compounds without a hit are left out; they make up all but 10% or so of the library. Unless noted, the call rests on the fitted dose curve; in most records, active means well fitted inhibition curve with a large enough effect (not every such curve was filed as active); inconclusive means small, poorly fitted or top-dose-only effect, or another doubt; inactive means no such curve, though single readings can be large or run the other way. Unless noted, on the % scale 0 is the no-effect control and ±100 the full control effect.

SMILES | ALDH1A1 block | PNC inhibitor | Lamin A splicing | HPGD block | Luc counter
CCC(=NCCC(c1ccccc1)c1ccccc1)c1c(O)[nH]c(=O)[nH]c1=O | ? | -95.9* | ? | -12.1% | -2.8%
CCN(CC)c1ncnc2c1ncn2[C@@H]1O[C@@H](COP(=O)(O)OP(=O)(O)C(Br)(Br)P(=O)(O)O)[C@H](O)[C@H]1O | -6.4% | / | / | -17.6% | -0.8%
CN1C(=O)C(=Cc2ccc(N3CCOCC3)o2)C(=O)N(C)C1=O | 6.2% | -23.6 | 2.1% | 15.8µM* | -28.5%
[N-]=[N+]=[N-] | 17.8µM* | / | / | -10.2% | /
C[C@@H]1O[C@H](OC2[C@@H](O)[C@H](O)C(O)[C@H](O)[C@H]2O)[C@@H](N)C[C@@H]1N=C(N)C(=O)O (stereo partly drawn) | -9.8%[13.5 µM] | / | / | -0.9% | -1.8%[7.66 µM]
CC/C(=N\Nc1cccc2ccccc12)c1c(O)[nH]c(=O)[nH]c1=O | 14.1µM* | 2.4 | -11.7% | ? | -1.3%
CN[C@H](CC(C)C)C(=O)N[C@H]1C(=O)N[C@@H](CC(N)=O)C(=O)N[C@H]2C(=O)N[C@H]3C(=O)N[C@H](C(=O)N[C@H](C(=O)O)c4cc(O)cc(O)c4-c4cc3ccc4O)[C@H](O)c3ccc(c(Cl)c3)Oc3cc2cc(c3O[C@@H]2O[C@H](CO)[C@@H](O)[C@H](O)[C@H]2O[C@H]2C[C@](C)(N)[C@H](O)[C@H](C)O2)Oc2ccc(cc2Cl)[C@H]1O | ? | / | -3.6% | -12.6% | -6.0%
Cc1ccc(OP(=O)(Oc2ccc(C)cc2)Oc2ccc(C)cc2)cc1 | 7.9% | / | / | -0.1% | /
CN(C)CCCNCC(=O)Nc1ccc(Cl)cc1C(=O)c1ccccc1 | 2.82µM* | / | / | / | -3.2%
Cc1ccc(CN2CCN(Cc3ccccc3F)CC2)cc1 | ? | / | -2.8%[46 µM] | / | 1.9%
C=CCn1c(O)c(C(CC)=NCCc2ccccc2)c(=O)[nH]c1=O | -1.0% | ? | ? | -14.6% | -0.2%
OCC(CBr)(CBr)CBr | 17.8µM* | / | / | -9.0% | /
CC(C)[C@H](CO)Nc1nc(Nc2cccc(Cl)c2)c2ncn(C(C)C)c2n1 | ? | / | / | -19.4% | 1.2%
COc1cc2c3cc1Oc1cc(ccc1O)C[C@@H]1c4c(cc(OC)c(O)c4Oc4ccc(cc4)C[C@H]3N(C)CC2)CCN1C | -3.2% | -97.1* | 4.3% | -10.4% | 11.4%
O=C(C[N+]12CCC(CC1)C(OC(=O)c1ccccc1)C2)c1ccc([N+](=O)[O-])cc1 (stereo not drawn) | -1.2% | / | / | / | /
O=Cc1cn(Cc2ccc([N+](=O)[O-])cc2)c2ccccc12 | 2.24µM* | -16.1 | ? | -17.1% | 1.5%
CCCN(CCC)[C@@H]1CCc2c(OC)cccc2[C@@H]1C | -1.9% | / | / | 2.2% | -0.7%
O=C(CCN1CC2CCC(CC2)C1)c1cccs1 | 0.0708µM* | / | / | 1.5% | -0.7%[7.66 µM]
Cc1cccc(C)c1N | -4.6% | / | / | -2.7% | /
O=C1NC(=O)C(=C/C=C/c2coc3ccc(Br)cc3c2=O)C(=O)N1 | 3.16µM* | / | 9.2%[46 µM] | / | /
C[N+](=O)[O-] | 10.2% | / | / | -3.3% | /
O=C(c1ccccc1)N1CCC2(CC1)OCCO2 | 2.2% | / | / | / | /
Oc1cc(O)c2c(c1)OC(c1cc(O)c(O)c(O)c1)C(O)C2 (stereo not drawn) | ? | / | / | 15.8µM* | -13.0%
NCCCP(=O)(O)CC1CCCCC1 | 6.8% | / | / | -3.2% | 2.7%
CC(C)Oc1ccc(Cc2c(O)[nH]c(=O)[nH]c2=O)cc1 | -9.9% | 11.2 | 0.7% | -5.1% | -0.5%
SMILES | ALDH1A1 block | PNC inhibitor | Lamin A splicing | HPGD block | Luc counter
Cc1cc(C=C2C(=O)N(C)C(=S)N(C)C2=O)c(C)n1-c1cccnc1 | 11.2µM* | 10.3 | 6.6% | 10µM* | -4.1%
O=C1NC(=O)C(=Cc2ccccc2Oc2ccc(F)cc2)C(=O)N1 | ? | / | / | / | -0.8%
COC(=O)C12CC3=C[C@H](CC3=O)Cc3ccccc3[C@@H]1CNC2=O (stereo partly drawn) | 6.7% | / | / | -10.7% | -1.0%
O=c1[nH]c(=O)n(CCC2=CCCCC2)c(O)c1C=NCCN1CCNCC1 | 14.1µM* | 1.1 | 11.8% | -4.8% | -1.5%
CN1C(=O)C(=Cc2ccc(-c3cccc(Cl)c3)o2)C(=O)N(C)C1=O | ? | -7.5 | -7.5% | 7.94µM* | -11.1%
Cc1c(O)c(O)cc2c1CC=C1[C@]3(C)CC[C@]4(C)CC[C@@](C)(C(=O)O)CC4[C@]3(C)CC[C@]12C (stereo partly drawn) | -5.5% | / | ? | 17.8µM* | -1.9%
O=C(/C=C/c1ccccc1)C1C(=O)c2ccccc2C1=O | 7.5% | -26.4 | ? | -12.7% | -12.8%
O=C(O)c1cc[c]([Hg][S]c2ncnc3nc[nH]c23)cc1 | 0.891µM* | / | / | 0.224µM* | 0.0%[7.66 µM]
CCCCC/C=C\C/C=C\CCCCCCCCCC(=O)NCCc1ccc(O)c(O)c1 | 2.0% | / | / | -4.9% | 0.6%
COc1ccc(OC)c(N2C(=O)NC(=O)/C(=C\c3ccc([N+](=O)[O-])s3)C2=O)c1 | 25.1µM* | / | -53.5%[46 µM] | / | -6.7%
O=S1(=O)N(CCN2CC=C(c3c[nH]c4cc(F)ccc34)CC2)c2cccc3c2N1CCC3 | 25.1µM* | / | ? | -19.7% | -2.3%
CCN(N=O)C(N)=O | -13.3% | / | / | -2.4% | /
O=c1c2ccccc2nc(/C=C/c2cccnc2)n1Cc1ccccc1 | 5.01µM* | / | / | / | -1.0%
Cc1cccn2c(NCC3CCCO3)c(C(C)C)nc12 (stereo not drawn) | ? | -126.5* | 0.4% | ? | 0.2%
O=C(O)/C=C\c1ccc[c]([Sb])c1 | 8.2%[13.5 µM] | / | / | -3.9% | -5.1%[7.66 µM]
COc1ccc(C(=O)Nc2sc3c(c2C(=O)O)CC(C)(C)OC3)cc1 | 20µM* | 21.1 | ? | ? | -0.7%
Cc1cc(/C=C2\C(=O)NC(=O)N(c3ccc(Cl)cc3)C2=O)c(C)n1C | -7.3% | / | / | / | 3.3%
Cc1ccc(Sc2ccc(C=C3C(=O)N(C)C(=O)N(C)C3=O)o2)cc1 | 4.47µM* | / | / | / | -2.8%
Cc1cc(C)cc(N2C(=O)NC(=O)/C(=C\C=C\c3ccco3)C2=O)c1 | ? | 50.8 | ? | 10µM* | 2.6%
C=CCN(c1ccc(C(=O)N(CC)CC)cc1)S(C)(=O)=O | -3.5% | -23.2 | -8.0% | -21.5% | -0.3%
O=C(Nc1ccc(Br)cc1)c1cc(Br)cc(Br)c1O | ? | / | ? | -12.0% | 3.5%[39.9 µM]
O=C1C(Cl)=C(Cl)C(=O)C(Cl)=C1Cl | 0.398µM* | / | / | 0.891µM* | -13.0%
Cc1cccc(N2C(=O)NC(=O)/C(=C\c3ccc4c(c3)CCCN4Cc3ccccc3)C2=O)c1 | 0.178µM* | -2.3 | -5.5% | 7.08µM* | -2.1%
NC(=O)C1=CN(C2OC(COP(=O)(O)OP(=O)(O)OC[C@H]3O[C@@H](n4cnc5c(N)ncnc54)[C@H](OP(=O)(O)O)[C@H]3O)C(O)C2O)C=CC1 (stereo partly drawn) | 14.4% | / | ? | -18.4% | -14.2%
O=C(c1ccc2c(c1)OCO2)N1CCC2(CC1)OCCO2 | 5.1% | -7.9 | 3.8% | 25.1µM* | 3.9%
O=P(Oc1ccccc1)(Oc1ccccc1)C(Nc1ccccc1)c1ccccc1 (stereo not drawn) | -10.7% | -25.5 | ? | -9.4% | 1.0%
CN(C)C(=O)Oc1ccc(OC(=O)N(C)C)cc1 | -3.5% | 21.6 | 3.1% | -11.4% | -3.8%
CCOC(=O)c1c(C)n(Cc2ccco2)c2ccc(O)cc12 | 3.98µM* | 16.5 | -1.4% | 22.4µM* | 0.5%
COc1ccc(C(C)=O)cc1CC(C(=O)c1ccc(F)cc1)N(C)C (stereo not drawn) | 3.8% | -93.2* | -7.0% | -19.3% | 3.1%
CC1=CC(=O)c2c(O)cccc2C1=O | 15.8µM* | / | / | 25.1µM*! | -0.9%
